PAFAH1B3 inh – inhibitors of human PAFAH1B3 | Q15102 | recombinant PAFAH1B3, FP-rhodamine probe, fluorescence polarization | inhibition, % at 3.39 µM | 340,000 tested, 0.28% active;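 active = inhibition above the screen-wide average of all tested compounds plus 3 SD, cut at about 25% in these data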;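 note: 0% = enzyme with DMSO only and 100% = wells lacking PAFAH1B3 protein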
Target sequence (Q15102 whole entry, looked up): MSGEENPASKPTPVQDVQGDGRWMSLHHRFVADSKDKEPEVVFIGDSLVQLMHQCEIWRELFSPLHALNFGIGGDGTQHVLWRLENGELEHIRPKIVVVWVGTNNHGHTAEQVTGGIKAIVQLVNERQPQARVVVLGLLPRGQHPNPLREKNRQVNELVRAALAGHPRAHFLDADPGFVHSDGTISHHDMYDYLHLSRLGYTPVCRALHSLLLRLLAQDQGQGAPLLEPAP
pPAFAH inh – pPAFAH (human) enzyme inhibition; Q13093; recombinant pPAFAH, FP-rhodamine probe fluorescence polarization; inhibition, % at 3.39 µM; 330,000 tested, 1.5% active; AID 463082;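 active = inhibition above the mean inhibition across the screen plus 3 SD, cut at about 25% in these data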;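 note: inhibitors block binding of the rhodamine activity-based probe so polarization drops; 0% = enzyme with DMSO and 100% = wells lacking pPAFAH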
PKA-R1A activ – PKA-R1A complex activation | P00514+P68181 | PKA-R1A dissociation, Cy5-IP20 fluorescence polarization; scaled: DMSO 0%, 113 µM cGMP 100% | activation, % at 11.4 µM | 340,000 tested, 0.083% active | AID 504707;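 active = percent activation above the mean of all tested compounds plus 3 SD, cut at about 19% in these data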;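 note: higher means more PKAc released from R1A so a rise in polarization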
PAFAH1B2 inh – PAFAH1B2 (human) inhibition; recombinant PAFAH1B2, FP-rhodamine activity probe, fluorescence polarization; inhibition, % at 3.39 µM; 340,000 tested, 1.2% active;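 active = inhibition above the mean of all tested compounds plus 3 SD, cut at about 24% in these data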;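 note: 0% = enzyme with DMSO and 100% = wells lacking PAFAH1B2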
Target sequence (P68402 whole entry, looked up): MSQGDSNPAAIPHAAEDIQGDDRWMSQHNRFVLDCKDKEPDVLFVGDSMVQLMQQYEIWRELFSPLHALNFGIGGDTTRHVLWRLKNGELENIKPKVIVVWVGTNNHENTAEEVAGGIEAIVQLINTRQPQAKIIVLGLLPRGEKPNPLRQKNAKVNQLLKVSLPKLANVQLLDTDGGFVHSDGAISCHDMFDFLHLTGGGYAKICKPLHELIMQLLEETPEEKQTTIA
PAFAH2 inh – PAFAH2 (human) inhibition; 340,000 tested, 0.99% active; inhibition, % at 3.39 µM; recombinant PAFAH2, FP-rhodamine activity probe, fluorescence polarization;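 active = inhibition above the mean over all tested compounds plus 3 SD, cut at about 30% in these data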;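 note: inhibitors block probe labeling of enzyme so polarization drops; 0% = enzyme with DMSO and 100% = wells lacking PAFAH2 protein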
PKA-R2B act – activators of human PKA-R2B complex. AID 504700. PKA-R2B holoenzyme dissociation, Cy5-IP20 fluorescence polarization; R2B truncated from residue 108, S112A mutant; 0% DMSO only, 100% 113 µM cGMP. P22694+P31323. 340,000 tested, 0.079% active. activation, % at 11.4 µM;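 active = activation above a cutoff set at the mean over all compounds plus 3 SD, cut at about 18% in these data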;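 note: higher means more holoenzyme dissociation and a rise in polarization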
* marks the source's active call; other numbers are inactive results; . = no result shown. Compounds with a hit are over-represented: about 2.6% of the library has one in this group of screens.

SMILES	PAFAH1B3 inh	pPAFAH inh	PKA-R1A activ	PAFAH1B2 inh	PAFAH2 inh	PKA-R2B act
O=c1cc(CSc2ccccc2)[nH]c2ccccc12	-11	1	-5	9	0	-3
CCOC(=O)Cc1cc(=O)n2[nH]cc(-c3ccc(Cl)cc3)c2n1	0	32*	3	5	4	0
C[C@@H]1CN([C@@H](C)CO)S(=O)(=O)c2ccc(Br)cc2O[C@@H]1CN(C)C(=O)c1ccccn1	.	.	-7	.	.	-2
CCOC(=O)c1c(NC(=O)CSc2nnc(C)c(=O)[nH]2)sc2c1CCCC2	3	27*	3	68*	3	-3
Cc1cc(C)c(S(=O)(=O)/N=C2/C=C(Sc3ncn[nH]3)C(=O)c3ccccc32)cc1C	49*	10	4	72*	47*	7
COc1cccc(CNC(=O)COC(=O)C2CC3CCCC(C2)C3=O)c1 (stereo not drawn)	6	-1	6	3	-4	-3
Cc1cccc(-n2c(-c3ccncc3)n[nH]c2=S)c1C	8	30*	-2	4	-5	2
CC1(C)CC(=O)C=C(c2ccc(COC(=O)c3cccc(C(F)(F)F)c3)cc2)C1=O	.	.	-1	.	.	-5
Cc1cccc(/N=C/c2nc(-c3ccccc3Br)oc2O)n1	3	32*	0	4	66*	4
COc1cc(/C=C2\SC(=O)N(c3cccc(Cl)c3)C2=O)cc([N+](=O)[O-])c1O	15	.	-7	3	52*	-6
CC(C)CNC(=O)c1cc(=O)[nH]c2ccc(S(=O)(=O)Nc3ccc(F)cc3)cc12	9	27*	6	12	-9	-5
Cc1ccc(NS(=O)(=O)c2ccc3c(c2)C(=O)c2ccccc2C3=O)c(C)c1	12	32*	-5	2	11	-8
COc1ccccc1OCCC(=O)OCC(=O)Nc1cc(S(=O)(=O)N(C)C)ccc1Cl	5	22	-2	2	-3	3
CCN1CCN(S(=O)(=O)c2ccc(Cl)c(C(=O)NC3CC3)c2)CC1	9	-1	3	24*	5	-8
O=C(COC(=O)c1ccc([N+](=O)[O-])s1)Nc1ccccc1	34*	15	-8	10	81*	-2
Cc1ccc(OCCC(=O)OCC(=O)NCc2ccccc2)cc1	4	30*	0	1	-3	-4
CCN1CCN(C2=C(NS(=O)(=O)c3ccc(C)cc3)C(=O)c3ccccc3C2=O)CC1	6	0	5	8	-2	5
COc1cc([N+](=O)[O-])ccc1NC(=O)NCC1CCN(Cc2ccc(Cl)cc2)CC1	4	-1	-3	2	-5	1
CCN(CC)S(=O)(=O)c1ccc(O)c(NC(=O)COc2ccc(S(=O)(=O)N3CCOCC3)cc2)c1	12	.	-3	1	13	-13
Cc1cc(O)c2c(c1)C(=O)c1cc(O)cc(O)c1C2=O	20	30*	-2	4	10	4
Nc1ccc(CSc2ccc(Cl)cc2)cc1	6	11	3	39*	2	6
O=S(=O)(Cc1ccc(Cl)cc1)Oc1ccc(Cl)cc1	5	.	-4	25*	-1	-5
O=C(CSc1ccc(S(=O)(=O)N2CCCC2)cn1)Nc1ccc([N+](=O)[O-])cc1C(F)(F)F	-5	.	-2	27*	-2	-12
C[C@@H]1CN([C@@H](C)CO)S(=O)(=O)c2ccc(Br)cc2O[C@@H]1CN(C)C(=O)C1CC1	.	.	-1	.	.	7
C=CCN1C(=O)C2C(C(=O)NC3CCCC3)C3C=CC2(O3)C1C(=O)NC1CCCC1 (stereo not drawn)	8	2	1	-1	1	-1
SMILES	PAFAH1B3 inh	pPAFAH inh	PKA-R1A activ	PAFAH1B2 inh	PAFAH2 inh	PKA-R2B act
CCCN1CCc2c(sc(NC(=O)CCS(=O)(=O)c3ccccc3)c2C(=O)OC)C1	2	5	6	2	6	1
Cc1ccc(SCc2cn3c(C)csc3n2)cc1	0	2	-7	53*	-2	-11
Cc1ccc(S(=O)(=O)N2CCOCC2)cc1NC(=O)COc1ccccc1Cc1ccccc1	1	26*	-9	2	0	-10
COC(=O)CSc1nnc(SCc2ccccc2)s1	5	4	-2	9	2	-10
Cc1ccc(-n2c(O)c(/C=N/Nc3ccc(S(=O)(=O)N4CCOCC4)cc3[N+](=O)[O-])c3ccccc3c2=O)c(C)c1	18	2	0	64*	34*	1
O=C1c2ccccc2C(=O)c2c(Nc3ccc(CCO)cc3)ccc(O)c21	12	31*	-15	-1	11	-21
Cc1ccc(C(=O)OCC(=O)Nc2nc(-c3ccccc3)cs2)cc1NC(=O)c1ccco1	-11	-15	-8	-3	-22	-3
COc1ccc(N=C2NC(=O)/C(=C/C=C/c3ccccc3)S2)cc1	-3	6	5	1	1	1
O=C1NN(c2ccccc2)C(=O)C1=Cc1ccccc1O	.	.	14	.	.	-1
Cc1ccc(N/N=C(\C#N)C(=O)c2ccsc2)cc1	5	10	-3	4	8	-5
CCN(c1ccc2c(c1)OCO2)S(=O)(=O)c1cc2c(cc1Br)CCN2C(=O)C1CC1	10	.	-2	5	4	6
Cc1ccc(C(=O)NCc2cccnc2)cc1S(=O)(=O)Nc1ccccc1	-7	27*	5	0	13	8
O=C(OCC(=O)c1ccc[nH]1)c1ccc(C(F)(F)F)cc1	11	19	9	0	3	-3
COc1cccc(OC)c1C(=O)OCC(=O)NCc1ccco1	4	2	-3	7	-2	-4
Cc1c(OCC(=O)NC(Cc2ccc(Cl)cc2)C(=O)O)ccc2c1oc(=O)c1ccccc12 (stereo not drawn)	8	-2	0	0	3	2
Cc1ccc(N(C)S(=O)(=O)c2c(C)noc2/C=C/N(C)C)cc1	12	5	-2	6	0	-14
C(=N\Nc1nc(-c2ccccc2)cs1)/c1ccncc1	9	11	-3	9	6	4
CC12CCC(=O)N1C(C(=O)N1CCN(S(=O)(=O)c3ccc(Br)cc3Cl)CC1)CS2 (stereo not drawn)	2	3	-1	11	-24	6
CSc1ccc(S(=O)(=O)NCc2ccc(Cl)cc2Cl)cc1	4	-1	-13	29*	1	3
N/C(=N\OC(=O)c1ccccc1)c1ccncc1	0	3	6	3	0	3
COc1ccccc1NC(=O)C1CCN(C(=O)NCc2ccccc2)CC1	8	32*	-3	5	6	-4
O=C(O)C1C2CCC1C(O)C2 (stereo not drawn)	.	.	-5	.	.	-7

Compound activity deposited in PubChem by The Scripps Research Institute Molecular Screening Center.
